12-LOX inh = blocks human arachidonate 12S-lipoxygenase; P18054; purified 12hLO, xylenol orange hydroperoxide absorbance; Potency, µM (titrated, usually from 108 µM), without a hit: top-dose activity change, negative = inhibition, most hits filed as inhibitors; 580,000 compounds, 1.1% hits; AID 1671190; note: % is set by controls: 0 for no effect and ±100 for the full control effect
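Purified human 12hLO (150 nM final) in 25 mM Hepes, 0.01% Triton X-100, pH 7.0 was preincubated 15 min at room temperature with compound. Then 40 uM arachidonic acid was added, 30 min. Hydroperoxide was read by Fe-XO absorbance ratio 573/405 nm.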
G9a inh = G9a (human) methyltransferase inhibition. Q96KQ7. G9a H3K9 monomethylation, AlphaScreen, 2 h. Potency, µM (highest dose often 102 µM), for inactives: top-dose activity, negative = inhibition, hits mostly inhibitors. 350,000 compounds, 8.8% hits. AID 504332; note: % is set by controls: 0 for no effect and ±100 for the full control effect; nearly all actives have a fitted effect of over 75% in size
Target sequence (Q96KQ7 913-1193 limits assumed): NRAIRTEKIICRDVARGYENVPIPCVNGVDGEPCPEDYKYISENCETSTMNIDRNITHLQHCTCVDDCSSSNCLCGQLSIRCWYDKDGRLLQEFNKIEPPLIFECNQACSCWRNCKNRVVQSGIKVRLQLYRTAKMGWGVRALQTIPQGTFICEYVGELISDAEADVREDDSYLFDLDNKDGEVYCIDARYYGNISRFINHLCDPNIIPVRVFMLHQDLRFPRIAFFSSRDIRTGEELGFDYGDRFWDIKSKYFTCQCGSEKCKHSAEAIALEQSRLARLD
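Step 1: enzyme (final 20 nM) with compound, 15 min RT. Step 2: substrate peptide 500 nM and SAM 20 uM, 2 h RT. Step 3: anti-H3K9me1 antibody and AlphaScreen beads, 10 min, then plate read.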
JMJD2A Tudor inh = JMJD2A Tudor domain (human) inhibition; O75164; AlphaScreen JMJD2A-Tudor / H3K4me3 peptide binding; Potency, µM (highest dose often 114 µM), without a hit: at the top dose activity change, negative = inhibition, most hits filed as inhibitors; 390,000 compounds, 4.4% hits; AID 504339; note: % is set by controls: 0 for no effect and ±100 for the full control effect; nearly all actives have a fitted effect of over 50% in size
HP1b binding inh = HP1-beta chromodomain-methylated histone interaction inhibition. P83916. AID 540317. Potency, µM (series often up to 114 µM), for the others: at the top dose activity change, negative = inhibition, actives largely listed as inhibitors. AlphaScreen HP1-beta / biotin-H3K9me3 peptide binding. 390,000 compounds, 0.56% hits; note: nearly all actives have a fitted effect of over 70% in size
Target sequence (P83916 whole entry, looked up): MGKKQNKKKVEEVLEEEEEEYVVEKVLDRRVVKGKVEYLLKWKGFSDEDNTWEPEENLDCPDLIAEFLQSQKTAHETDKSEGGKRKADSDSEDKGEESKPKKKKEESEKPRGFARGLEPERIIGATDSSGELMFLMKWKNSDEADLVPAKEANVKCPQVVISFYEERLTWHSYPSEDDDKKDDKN
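HP1-beta protein (50 nM final) preincubated 30 min at room temperature with biotinylated H3(1-18)K9me3 peptide (50 nM) in PBS pH 7.4, 0.01% Tween-20, then compound added for 30 min. AlphaScreen streptavidin donor/nickel chelate acceptor beads (10 ug/mL final), 30 min dark, luminescence read.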
Sfp PPTase inh = inhibitors of Bacillus subtilis Sfp phosphopantetheinyl transferase; Q9F4F7; Biochemical Sfp PPTase activity, qHTS; Potency, µM, without a hit: largest response in the series, negative = inhibition, hits mostly inhibitors; 310,000 compounds, 3.5% hits; AID 1490;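 note: the enzyme is Sfp with the accession as filed and its product quenches rhodamine fluorescence; 0% = enzyme reaction without inhibitor and -100% = no enzyme wells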
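Sfp 15 nM + cpd, 15 min RT; start w/ rhodamine-CoA 5 uM, BHQ-2-YbbR 12.5 uM (final); 50 mM Hepes pH 7.6, 10 mM MgCl2, 0.01% NP-40, 0.01% BSA; read 525/598 nm at 0 and 30 min.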
BAZ2B inh = blocks human BAZ2B; AlphaScreen BAZ2B-H3K14Ac peptide displacement; Potency, µM (doses to about 114 µM), inactives show at the top dose activity change, negative = inhibition, hits mostly inhibitors; 360,000 compounds, 4.4% hits; AID 504333; note: % is set by controls: 0 for no effect and ±100 for the full control effect; nearly all actives have a fitted effect of over 60% in size
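AlphaScreen displacement of biotin-H3(5-23)K14Ac peptide (50 nM final) from BAZ2B (50 nM final) in PBS pH 7.4, 0.01% Tween-20; complex preformed 30 min RT, then compounds (top 110 uM) 30 min RT, beads 20 min dark.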
* = called active by the depositor; ? = inconclusive; / = no result given; ! = not confirmed by another sample; [ ] = another dose, or the depositor's remark. Most compounds without a hit are left out; they make up all but 8.7% or so of the library. Calls come from the whole dose curve; as a rule, active = well fitted curve in the direction sought with a large enough effect; inconclusive = small, poorly fitted or top-dose-only effect, or another doubt; inactive = no such curve, though single readings can be large; an effect the other way counts as inactive or inconclusive. Potency is the fitted concentration of half-maximal effect.

SMILES | 12-LOX inh | G9a inh | JMJD2A Tudor inh | HP1b binding inh | Sfp PPTase inh | BAZ2B inh
Cn1nnnc1Sc1ncnc2scc(Br)c12 | -4% | / | 5% | 47% | / | /
CCOc1ccccc1Oc1coc2cc(OCC(=O)NCC3CCC(C(=O)O)CC3)ccc2c1=O (centres undefined) | -14% | / | / | / | / | /
O=C(Nc1ccc(S(=O)(=O)N2CCCCC2)cc1)c1ccc(=O)[nH]c1 | ? | 14µM* | -10% | 22% | / | -1%
Cc1nn(-c2ccccc2)c(C)c1/C=N\N1CCN(c2ccc(Cl)cc2)CC1 | 0% | ? | 28µM* | ? | 25µM* | 32µM*
COC(=O)/C=C1/N/C(=N\c2nc(C)cc(C)n2)N(c2cccc(C)c2)C1=O | ? | -28% | 22µM* | 24% | ? | -21%
CCN1CCC[C@H]1CNC(=O)c1c(O)c(Cl)cc(Cl)c1OC | ? | 8.9µM*! | ? | 37% | 11% | -24%
COc1ccc(OCc2cc(C(=O)NCCN3CCCC(O)C3)no2)c(Cl)c1 (centres undefined) | 323% | -5% | -13% | 32% | 15% | -13%
CC(=O)c1csc(-c2cccc(-c3nc4ccc(Cl)cn4c3NC3CCCCC3)c2)c1 | ? | 2%[2.33 µM] | ? | -7% | / | 56µM*
O=CN1CCCN(C(=O)CC2C(=O)NCCN2Cc2cccc(Oc3ccccc3)c2)CC1 (centres undefined) | -8% | 45µM* | -17% | 47% | -10% | -36%
CNC(=S)N1N=C(c2cccs2)CC1c1ccc(OC)cc1 (centres undefined) | -4% | 7% | -5% | 48% | 1% | ?
NCCCCOc1ccc(OCc2ccccc2)cc1 | -9% | / | / | / | / | /
COc1cc(-c2cc(OC)c3c(C)oc(C)c3c(=O)c2)ccc1OC(=O)c1cccc(Cl)c1 | ? | -53%[59 µM] | ? | 2% | / | 79µM*
CN(C)S(=O)(=O)c1ccc2nc(NC(=O)c3ccc(C#N)cc3)sc2c1 | -10% | / | / | / | / | /
COc1ccc(C(=O)N2CCC(C(=O)Nc3ccc(OC)c(OC)c3)CC2)cc1 | 6% | -4%[59 µM] | -23% | 33% | 89µM* | /
CNC(=O)CN(C)c1nc(-c2ccccc2)c2ccccc2n1 | -7% | / | / | / | / | /
Cc1ccc(-c2nnc3ccc(SC(C)C(=O)O)nn23)cc1 (centres undefined) | 32µM* | 3.5µM* | 40µM* | ? | ? | -30%
Nc1ccc(S(=O)(=O)N2CCCC2C(=O)O)cc1 (centres undefined) | -21% | -50% | -12% | 13% | 79µM* | -31%
CCN(Cc1ccco1)C(=O)c1cc2cc(Br)ccc2[nH]1 | 18µM* | / | / | / | / | /
O=[N+]([O-])c1ccc2nc(NCCCO)nc(-c3ccccc3)c2c1 | -26% | 0%[59 µM] | ? | ? | ? | -4%
c1ccc(-c2nc(NCc3ccco3)c3ccccc3n2)nc1 | 7% | ? | -34%[11.4 µM] | 25% | 1% | 45µM*
Cc1ccc(NC(=O)N/C=C/c2ccco2)c(C)c1 | ? | ? | ? | 2% | -12% | -35%
CCOc1ccccc1CN1CCN(C(=O)[C@H]2CCC[C@H]2NC(=O)c2ccncc2)CC1 | 65% | / | / | / | / | /
Clc1ccc(-n2ncc3c(NCCCn4ccnc4)ncnc32)cc1 | ? | 25µM* | -24% | 17% | 15% | -33%
CC(=O)OC(C[N+]1(C)CCCCCC1)c1ccccc1 (centres undefined) | ? | -12% | -6% | 23% | -3% | 2%
C=CCC(C)(NCc1ccccc1)C(=O)OCC (centres undefined) | / | / | / | / | -27% | /
SMILES | 12-LOX inh | G9a inh | JMJD2A Tudor inh | HP1b binding inh | Sfp PPTase inh | BAZ2B inh
COc1ccc(S(=O)(=O)Nc2cccc3ccccc23)cc1 | / | / | -23% | 22% | / | /
COc1ccc(C(NC(=O)/C=C/c2ccco2)c2ccc(OC)c(OC)c2)cc1OC | ? | 8.9µM* | -26% | -12% | 20µM* | ?
CCN(CC)C(=O)[C@@H]1CCC[C@@H](NC(=O)C2CCOCC2)CN(C)C(=O)C1 | 71%[176 µM] | / | / | / | / | /
CCC(=O)N1N=C(c2ccc(C)cc2)CC1c1ccco1 (centres undefined) | 22% | 45µM* | -11% | 21% | -4% | -25%
Cc1ccc(NC(=O)/C(C#N)=C(\N)C(Cl)(Cl)Cl)nc1 | / | ? | -8%[57.1 µM] | 16% | -9% | 56µM*
Fc1ccc(C2=Nn3c(nnc3-c3ccco3)SC2)cc1 | 19% | / | 3% | 13% | ? | -4%
CCNCc1ccc(OCc2cccs2)c(OC)c1 | 2% | / | / | / | / | /
NCc1ccccc1OC(F)F | 13% | / | / | / | / | /
O=c1[nH]c(CNCc2cccnc2)nc2ccccc12 | 1% | ? | -12% | 6% | 25µM* | -24%
Cc1cc(C(F)(F)F)nn1Cc1n[nH]c(=S)n1-c1ccc(Cl)cc1 | ? | 1.6µM* | -31% | 32% | 7% | -3%
O=C(NCCc1ccc(OC(F)F)cc1)c1nn(Cc2ccccc2)c(=O)c2ccccc12 | 12% | / | / | / | / | /
CC(=O)c1cc(NC(=O)c2ccc(C)cc2)c(=O)oc1C | -12% | 18µM* | 20µM* | -23% | ? | -19%
O=C(NNC(=S)Nc1ccc(Br)cc1)c1ccccc1Br | 494% | 7.9µM* | -22% | -14% | -11% | -21%
O=C(NCc1ccccc1)C1CCC(=O)N1C1CCNCC1 (centres undefined) | 20% | / | / | / | / | /
COc1ccccc1/C=C/C=N/n1c(-c2ccc(Cl)cc2)n[nH]c1=S | ? | / | 89µM* | ? | 35µM* | ?
O=C(O)c1cc(C(=O)O)cc(N2C(=O)CSC2=S)c1 | -4% | 18µM* | 4% | -8% | -30% | ?
CC(C)(C)c1cc(/C=N/NC(=O)C[n+]2ccccc2)cc(C(C)(C)C)c1O | 9% | -51% | 56µM* | 48% | 8% | 50µM*
COCCn1c(C)cc(C(=O)CSc2nc3nc(C)cc(C)n3n2)c1C | ? | ? | -24% | 1% | -5% | -10%
Cc1cc(C(=O)N[C@H]2[C@H](O)[C@H](O)C[C@@H]2c2cccnc2)nn1C | 30%[176 µM] | / | / | / | / | /
CCOc1ccc(-n2nnc3c(=O)n(Cc4nc(-c5ccccc5Br)no4)cnc32)cc1 | 0% | / | / | / | / | /
CCCCC(=O)NCc1ccc(-c2nc3ccccc3s2)cc1 | -9% | / | / | / | / | /
C=CCOc1c(Br)cc(CNn2c(C)n[nH]c2=S)cc1OCC | ? | 16µM* | ? | 23% | -7% | -32%

Screening results from PubChem.
